Data from PubChem BioAssay (Tox21).
“And” between values parts separate entries of the source, which are not always exact repeats. Equal values may be shown once. Results filed as inconclusive are left out. Where a call stands in place of a potency, no number is given. Some structures have more than one record in an assay (separate samples or runs), and their calls can disagree. The source made the active and inactive calls. Unless noted, calls follow the shape of the dose curve; as a rule, active = well fitted curve in the direction sought with a large enough effect in the repeat runs; inconclusive = weak or mixed curves; inactive = no such curve, though single readings can be large; an effect the other way counts as inactive or inconclusive.

What was measured:
[1] = molecular target: Thyrotropin receptor (Homo sapiens) (UniProt P16473); test: qHTS assay to identify small molecule antagonists of the thyroid stimulating hormone receptor (TSHR) signaling pathway (AID 1259385; calls by dose curve; also: nearly all actives have a fitted effect of over 20% in size)
Sequence of Thyrotropin receptor (Homo sapiens) (P16473 whole entry, looked up): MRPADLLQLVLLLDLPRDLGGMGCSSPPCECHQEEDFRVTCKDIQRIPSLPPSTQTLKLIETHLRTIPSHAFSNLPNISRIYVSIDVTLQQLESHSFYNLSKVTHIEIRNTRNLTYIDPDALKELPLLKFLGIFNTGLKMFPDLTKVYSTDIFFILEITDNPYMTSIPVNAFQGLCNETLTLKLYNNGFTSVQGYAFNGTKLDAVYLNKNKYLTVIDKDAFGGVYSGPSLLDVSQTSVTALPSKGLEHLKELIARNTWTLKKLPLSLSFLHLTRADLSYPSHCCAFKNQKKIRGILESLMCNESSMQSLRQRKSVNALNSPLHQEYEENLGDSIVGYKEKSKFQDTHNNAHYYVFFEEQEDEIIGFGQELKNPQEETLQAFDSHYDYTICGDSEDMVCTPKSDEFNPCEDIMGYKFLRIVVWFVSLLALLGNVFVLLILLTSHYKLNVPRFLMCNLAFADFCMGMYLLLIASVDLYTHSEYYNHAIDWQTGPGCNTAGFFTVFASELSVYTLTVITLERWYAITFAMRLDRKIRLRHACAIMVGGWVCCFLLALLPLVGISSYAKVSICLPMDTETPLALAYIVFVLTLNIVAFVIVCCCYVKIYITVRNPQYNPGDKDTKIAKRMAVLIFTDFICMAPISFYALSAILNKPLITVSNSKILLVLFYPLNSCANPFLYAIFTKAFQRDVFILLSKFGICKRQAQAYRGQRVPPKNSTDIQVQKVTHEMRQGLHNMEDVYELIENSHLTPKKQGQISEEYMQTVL
Summary of the method: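 TSHR-HEK293 cells were plated and held 18 h at 37C/5% CO2, then given compound plus Ro20-1724 and stimulated with TSH at 1.5 ng/mL final. After 30 min at room temperature, cAMP was detected with cAMP-d2/anti-cAMP-cryptate (1 h) by fluorescence.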

[2] = qHTS assay to identify small molecule agonists of the estrogen receptor alpha (ER-alpha) signaling pathway in the presence of an antagonist - cell viability counter screen (AID 1259386);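 also: cells exposed to compounds for 22 h at 37 °C before the viability read; nearly all actives have a fitted effect of over 30% in size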; also: potency is read from the fitted curve at half-maximal effect
Summary of the method: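 VM7Luc4E2 cells (endogenous full-length ER-alpha, 4×ERE-luciferase) were held 5 days in phenol red-free medium with 10% charcoal-stripped FBS, plated, then given 10.0nM ICI-182,780 and compounds at 15 concentrations for 22hr at 37C; viability read by CellTiter-Fluor fluorescence.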

[3] = molecular target: Progesterone receptor (Homo sapiens) (UniProt P06401); test: qHTS assay to identify small molecule antagonists of the progesterone receptor (PR) signaling pathway (AID 1346795; active = well fitted inhibition curve with a large enough effect in the signal ratio in the repeat runs, not every such curve was filed as active; the % refers to the signal ratio; also: potency is read from the fitted curve at half-maximal effect)
Sequence of Progesterone receptor (Homo sapiens) (P06401 whole entry, looked up): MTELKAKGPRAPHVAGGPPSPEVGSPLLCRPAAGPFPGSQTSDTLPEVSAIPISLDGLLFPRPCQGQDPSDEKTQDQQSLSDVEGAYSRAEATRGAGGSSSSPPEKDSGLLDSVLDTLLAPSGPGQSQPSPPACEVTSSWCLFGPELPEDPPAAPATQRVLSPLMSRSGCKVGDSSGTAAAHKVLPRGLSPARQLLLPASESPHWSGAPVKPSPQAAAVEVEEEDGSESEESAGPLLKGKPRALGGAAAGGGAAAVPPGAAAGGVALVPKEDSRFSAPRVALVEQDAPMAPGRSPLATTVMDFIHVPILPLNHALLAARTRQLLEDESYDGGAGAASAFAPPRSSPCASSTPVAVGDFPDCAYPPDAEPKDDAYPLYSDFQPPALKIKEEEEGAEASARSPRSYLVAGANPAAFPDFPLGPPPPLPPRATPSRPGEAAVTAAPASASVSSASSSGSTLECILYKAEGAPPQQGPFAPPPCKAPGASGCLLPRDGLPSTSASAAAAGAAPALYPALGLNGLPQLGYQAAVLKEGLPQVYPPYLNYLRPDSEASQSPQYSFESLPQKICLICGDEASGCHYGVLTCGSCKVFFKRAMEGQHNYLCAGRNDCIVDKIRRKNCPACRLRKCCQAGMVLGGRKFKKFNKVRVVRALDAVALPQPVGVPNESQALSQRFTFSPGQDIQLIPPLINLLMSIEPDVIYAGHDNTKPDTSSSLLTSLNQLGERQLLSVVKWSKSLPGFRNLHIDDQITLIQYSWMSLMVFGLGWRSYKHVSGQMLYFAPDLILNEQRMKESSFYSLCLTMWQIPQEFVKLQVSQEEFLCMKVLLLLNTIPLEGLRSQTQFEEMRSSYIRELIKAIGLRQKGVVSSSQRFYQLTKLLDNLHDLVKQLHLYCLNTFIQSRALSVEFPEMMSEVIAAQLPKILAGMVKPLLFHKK
Summary of the method: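 Antagonist mode: compounds tested against 1 nM (final) promegestone stimulation in HEK293T cells expressing PR-UAS-bla reporter, 16 hr at 37C, 5% CO2; beta-lactamase activity detected via B/G FRET substrate after 2 hr at room temperature.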

[4] = qHTS assay to identify small molecule antagonists of the progesterone receptor (PR) signaling pathway - cell viability counter screen (AID 1346798); also: series mostly up to about 92 µM; nearly all actives have a fitted effect of over 50% in size
Summary of the method: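 Counter screen for cytotoxicity: viability of PR-UAS-bla HEK293T cells was measured with CellTiter-Glo luminescence following 16 hr compound exposure in the presence of R5020.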

[5] = qHTS assay to identify small molecule agonists of the progesterone receptor (PR) signaling pathway - cell viability counter screen (AID 1346799; calls by dose curve; also: nearly all actives have a fitted effect of over 45% in size)
Summary of the method: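 Cells (PR-UAS-bla HEK293T) are plated at 3,000/well in 2% charcoal-stripped FBS medium, rested 6 hr, dosed and incubated 16 hr at 37C. CellTiter-Glo is then added and luminescence measured after 30 min at room temperature.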

[6] = qHTS assay to identify small molecule antagonists of the TGF-beta/Smad signaling pathway - cell viability counter screen (AID 1346824); also: nearly all actives have a fitted effect of over 50% in size
Summary of the method: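 SBE-bla HEK 293T cells were plated overnight at 37 C, then given compounds in DMSO plus TGF-beta1 (added as 0.25 ng/mL solution) for 5 hr. After the bla read, CellTiter-Glo was added to the same wells and luminescence read after 30 min at room temperature.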

[7] = qHTS assay to identify small molecule agonists of the TGF-beta/Smad signaling pathway - cell viability counter screen (AID 1346829); also: top concentration of the series differs between compounds; nearly all actives have a fitted effect of over 45% in size
Summary of the method: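 Cytotoxicity counter screen: CellTiter-Glo luminescence (30 min, room temperature) measured in the SBE-bla HEK 293T reporter wells after 5 hr compound treatment at 37 C and the 2 hr substrate step.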

[8] = qHTS assay to identify small molecule agonists of the TGF-beta/Smad signaling pathway (AID 1346859; active = well fitted activation curve with a large enough effect in the signal ratio in the repeat runs, not every such curve was filed as active; the % refers to the signal ratio; also: series mostly up to about 77 µM)
Summary of the method: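 Reporter line: HEK 293T with stably integrated SBE-controlled beta-lactamase. Compound exposure lasts 5 hr at 37 C and 5% CO2; substrate loading follows for 2 hr at room temperature, with emission read at 460 and 530 nm.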

[9] = Human pregnane X receptor (PXR) small molecule agonists, qHTS cell viability counter screen (AID 1346977); also: nearly all actives have a fitted effect of over 50% in size; also: potency is read from the fitted curve at half-maximal effect
Summary of the method: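 Cytotoxicity counter screen run in the same wells as the PXR luciferase assay, using PXR-Luc HepG2 cells in charcoal-stripped serum medium. Viability: CellTiter-Fluor fluorescence after 24hr compound treatment.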

[10] = Caspase-3/7 induction in HepG2 cells by small molecules, qHTS assay (AID 1346978); also: nearly all actives have a fitted effect of over 15% in size
Summary of the method: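 Wild-type HepG2 cells (2,000/well) were settled 5 h at 37 C, 5% CO2, then exposed to compounds in DMSO for 17 h. Caspase-3/7 activity was read by luminescence 30 min after adding Caspase-Glo 3/7 reagent at room temperature.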

[11] = Caspase-3/7 induction in CHO-K1 cells by small molecules, qHTS cell viability counter screen (AID 1346979); also: nearly all actives have a fitted effect of over 35% in size; also: potency is read from the fitted curve at half-maximal effect
Summary of the method: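 Cytotoxicity counter screen run in parallel with the caspase-3/7 assay: CHO-K1 cells, 16hr compound treatment at 37C, then CellTiter-Fluor for 1hr before fluorescence reading.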

[12] = Caspase-3/7 induction in CHO-K1 cells by small molecules, qHTS assay (AID 1346980); also: nearly all actives have a fitted effect of over 15% in size
Summary of the method: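 Wild-type cells were seeded at 1,500 per well and settled 5 hr at 37 C, 5% CO2, then exposed to DMSO-dissolved compounds for 17 hr. Caspase-Glo 3/7 reagent was added, and luminescence was read after 30min at room temperature.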

[13] = Caspase-3/7 induction in HepG2 cells by small molecules, qHTS cell viability counter screen (AID 1346981); also: nearly all actives have a fitted effect of over 30% in size; also: potency is read from the fitted curve at half-maximal effect
Summary of the method: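 Wild-type HepG2 cells (2,000/well) were allowed to settle for 5 hr at 37 C, 5% CO2, then dosed with compounds in DMSO by pin transfer. After 16 hr at 37 C, CellTiter-Fluor was added and fluorescence read 1 hr later.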

[14] = molecular target: Nuclear receptor subfamily 1 group I member 2 (Homo sapiens) (UniProt O75469); test: Human pregnane X receptor (PXR) small molecule agonists, qHTS assay (AID 1346982); also: nearly all actives have a fitted effect of over 35% in size; also: potency is read from the fitted curve at half-maximal effect
Sequence of Nuclear receptor subfamily 1 group I member 2 (Homo sapiens) (O75469 whole entry, looked up): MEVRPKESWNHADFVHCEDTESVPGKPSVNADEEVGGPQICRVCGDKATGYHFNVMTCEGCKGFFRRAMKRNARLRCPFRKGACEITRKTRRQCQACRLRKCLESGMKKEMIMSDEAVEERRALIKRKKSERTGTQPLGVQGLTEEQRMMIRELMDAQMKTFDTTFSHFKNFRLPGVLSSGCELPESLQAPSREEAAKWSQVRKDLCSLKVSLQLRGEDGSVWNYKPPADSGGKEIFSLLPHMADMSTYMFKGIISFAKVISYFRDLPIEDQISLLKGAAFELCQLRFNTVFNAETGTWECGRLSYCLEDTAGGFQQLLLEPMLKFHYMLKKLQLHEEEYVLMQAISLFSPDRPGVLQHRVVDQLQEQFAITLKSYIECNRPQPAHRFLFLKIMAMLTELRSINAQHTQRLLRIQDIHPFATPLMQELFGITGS
Summary of the method: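 PXR-Luc HepG2 cells (CYP3A4 promoter-driven luciferase) were seeded in medium with 5% charcoal-stripped FBS, left 5 hr at 37 C, then exposed to compounds in DMSO for 24 hr. Luminescence was read after ONE-Glo addition.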

[15] = molecular target: Thyrotropin-releasing hormone receptor (Homo sapiens) (UniProt P34981); test: qHTS assay to identify small molecule antagonists of the thyrotropin-releasing hormone receptor (TRHR) signaling pathway (AID 1346877; active = well fitted inhibition curve with a large enough effect in the repeat runs, not every such curve was filed as active; also: series mostly up to about 51 µM)
Sequence of Thyrotropin-releasing hormone receptor (Homo sapiens) (P34981 whole entry, looked up): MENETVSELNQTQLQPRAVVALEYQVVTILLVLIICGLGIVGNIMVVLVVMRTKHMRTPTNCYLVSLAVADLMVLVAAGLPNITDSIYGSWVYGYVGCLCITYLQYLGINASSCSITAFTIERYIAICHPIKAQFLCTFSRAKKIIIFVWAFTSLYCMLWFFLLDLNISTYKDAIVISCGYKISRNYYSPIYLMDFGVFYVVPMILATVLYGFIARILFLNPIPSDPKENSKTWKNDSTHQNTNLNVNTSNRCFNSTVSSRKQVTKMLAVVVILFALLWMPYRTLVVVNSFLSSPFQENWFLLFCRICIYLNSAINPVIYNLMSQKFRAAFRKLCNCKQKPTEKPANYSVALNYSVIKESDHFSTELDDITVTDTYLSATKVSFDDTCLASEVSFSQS
Summary of the method: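 TRHR-expressing HEK293 cells were seeded, cultured 18 h at 37 °C, then loaded with calcium dye for 2 h. Compounds were pre-incubated 5 min at room temperature before 1 nM TRH (final) was added, and kinetic fluorescence was recorded for 3 min.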

[16] = molecular target: Thyrotropin-releasing hormone receptor (Homo sapiens) (UniProt P34981); test: qHTS assay to identify small molecule agonists of the thyrotropin-releasing hormone receptor (TRHR) signaling pathway (AID 1346891; calls by dose curve; also: series mostly up to about 58 µM)
Summary of the method: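 Cells: TRHR-Hek293, seeded and incubated 18 h. Dye loading: 2 h at 37 °C. Compound added from DMSO stock by pin tool. Read-out: kinetic calcium fluorescence over 3 min.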

[17] = molecular target: Progesterone receptor (Homo sapiens) (UniProt P06401); test: qHTS assay to identify small molecule agonists of the progesterone receptor (PR) signaling pathway (AID 1346784; calls by dose curve; also: nearly all actives have a fitted effect of over 30% in size)
Summary of the method: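 Cells (PR-UAS-bla HEK 293T, GripTite) were plated in assay medium containing 2% charcoal-stripped FBS and incubated 6 hr. Test compounds in DMSO were added for 16 hr at 37C. FRET substrate was then loaded for 2 hr at room temperature before fluorescence reading.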

[18] = molecular target: Nuclear receptor subfamily 1 group I member 2 (Rattus norvegicus) (UniProt Q9R1A7); test: Rat pregnane X receptor (rPXR) activation by small molecules, qHTS assay (AID 1346983); conditions: rPXR luciferase reporter cells, One-Glo luminescence, 24 h; stronger effect = higher value; also: nearly all actives have a fitted effect of over 20% in size
Sequence of Nuclear receptor subfamily 1 group I member 2 (Rattus norvegicus) (Q9R1A7 whole entry, looked up): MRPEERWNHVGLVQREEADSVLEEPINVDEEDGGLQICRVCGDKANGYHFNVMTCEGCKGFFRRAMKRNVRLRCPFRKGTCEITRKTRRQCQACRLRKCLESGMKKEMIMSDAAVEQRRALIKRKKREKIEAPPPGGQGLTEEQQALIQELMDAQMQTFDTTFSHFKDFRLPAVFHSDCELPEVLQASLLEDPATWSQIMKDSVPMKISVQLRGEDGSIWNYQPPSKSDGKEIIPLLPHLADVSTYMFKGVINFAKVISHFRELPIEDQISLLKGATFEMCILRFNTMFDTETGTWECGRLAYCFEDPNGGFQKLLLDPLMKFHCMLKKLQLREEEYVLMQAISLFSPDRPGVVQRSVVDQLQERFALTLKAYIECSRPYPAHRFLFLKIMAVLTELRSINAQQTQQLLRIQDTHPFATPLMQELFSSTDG
Summary of the method: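 Cell-based rPXR luciferase reporter assay, 2,000 cells per well, rested 5hr at 37 C before compound addition in DMSO, then 24 hr at 37 C. One-Glo reagent was added and luminescence read after 30 min at room temperature.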

[19] = molecular target: Nuclear receptor subfamily 1 group I member 2 (Homo sapiens) (UniProt O75469); test: CYP3A4 induction through human pregnane X receptor (PXR) by small molecules, qHTS assay (AID 1346984); also: nearly all actives have a fitted effect of over 40% in size
Summary of the method: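 DPX-2 cells (HepG2 co-transfected with PXR and CYP3A4 promoter-luciferase) treated with compounds 24 h at 37C; luciferin-IPA CYP3A4 substrate 3uM final added for 3 h, then One-Glo; luminescence read. qHTS format.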

[20] = molecular target: Nuclear receptor subfamily 1 group I member 2 (Homo sapiens) (UniProt O75469); test: Human pregnane X receptor (PXR) activation by small molecules, qHTS assay (AID 1346985); also: nearly all actives have a fitted effect of over 40% in size
Summary of the method: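 DPX-2 cells (HepG2 co-transfected with a PXR response element and a CYP3A4-promoter luciferase construct) were seeded at 2,000 per well, rested 5 hr at 37C, then exposed to DMSO-dissolved compounds for 24 hr. Activation was read as luciferase luminescence.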

Compound	outcome [1]	Potency [2]	Potency [3]	Potency [4]	Potency [5]	Potency [6]	Potency [7]	outcome [8]	Potency [9]	Potency [10]	Potency [11]	Potency [12]	Potency [13]	Potency [14]	Potency [15]	Potency [16]	Potency [17]	max activation [18]	outcome [19]	outcome [20]
CCC(C)c1cc([N+](=O)[O-])cc([N+](=O)[O-])c1O (stereo unspecified)	inactive	inactive and 24.3 µM (active)	inactive	inactive	inactive	inactive	inactive	inactive	inactive and 8.63 µM (active)	inactive	inactive and 15.4 µM (active)	inactive	inactive and 17.2 µM (active)	inactive and 27.3 µM (active)	–	–	–	–	–	–
c1nc[nH]n1	inactive	inactive	inactive	inactive	inactive	inactive	inactive	inactive	inactive	inactive	–	inactive	inactive	inactive	–	–	–	–	–	–
C=C(C)[C@H]1Cc2c(ccc3c2O[C@@H]2COc4cc(OC)c(OC)cc4[C@@H]2C3=O)O1	inactive	2.77 µM (active) and 96.9 nM (active) and 188 nM (active)	19.6 µM (active) and 9.69 µM (active) and 11.9 µM (active)	–	–	–	inactive	inactive	112 nM (active) and 2.17 µM (active) and 298 nM (active)	inactive	175 nM (active) and 770 nM (active) and 7.5 µM (active)	inactive	39.1 µM (active) and 30.6 µM (active) and 5.31 µM (active)	inactive	inactive	inactive	–	–	–	–
CC(C)(C)c1ccccc1O	–	inactive	inactive	inactive	inactive	inactive	inactive	inactive	inactive	inactive	–	inactive	inactive	inactive	inactive	inactive	inactive	–	–	–
O=c1oc2ccccc2c(O)c1C(CC(O)c1ccc(-c2ccc(Br)cc2)cc1)c1ccccc1 (stereo unspecified)	–	inactive	–	–	–	inactive	inactive	–	inactive	inactive	inactive	inactive	inactive	inactive	inactive	inactive	–	-5.73% (inactive)	inactive	inactive
Nc1c(Cl)cc([N+](=O)[O-])cc1Cl	–	–	30.6 µM (active)	inactive	–	inactive	inactive	inactive	inactive	inactive	inactive	inactive	inactive	27.5 µM (active)	inactive	inactive	inactive	–	–	–
Nc1ccc(Cl)c(Cl)c1	inactive	inactive	–	inactive	inactive	inactive	inactive	inactive	inactive	inactive	inactive	inactive	inactive	inactive	inactive	inactive	–	–	–	–
CCN(CC)C(=O)SCc1ccc(Cl)cc1	–	inactive	25.1 µM (active) and 27.3 µM (active)	inactive	inactive	inactive	inactive	inactive	inactive	inactive	inactive	inactive	inactive	56.1 µM (active)	inactive	inactive	inactive	–	–	–
Nc1ccc(-c2ccc(N)c(N)c2)cc1N	–	54.3 µM (active)	48.4 µM (active) and 24.3 µM (active)	inactive	inactive	inactive	inactive	inactive	inactive	inactive	–	inactive	48.4 µM (active)	24.3 µM (active)	–	–	–	–	–	–
CCC(CC)Nc1c([N+](=O)[O-])cc(C)c(C)c1[N+](=O)[O-]	inactive	inactive	–	inactive	inactive	inactive	inactive	inactive	inactive	inactive	–	inactive	inactive	61.9 µM (active) and inactive	inactive	inactive	–	–	–	–
CCc1cccc(CC)c1N(COC)C(=O)CCl	–	inactive	–	inactive	–	inactive	inactive	inactive	39.8 µM (active) and inactive	inactive	–	inactive	inactive	10.5 µM (active) and 1.37 µM (active)	inactive	inactive	–	–	–	–
CCCCC(CC)COC(=O)Cl (stereo unspecified)	inactive	inactive	–	inactive	inactive	inactive	inactive	inactive	inactive	inactive	–	inactive	inactive	inactive	inactive	inactive	–	–	–	–
O=S(=O)(Oc1ccc(Cl)cc1)c1ccc(Cl)cc1	–	inactive	17.5 µM (active) and 17.2 µM (active)	inactive	inactive	inactive	inactive	inactive	inactive	inactive	–	inactive	inactive	55.2 µM (active) and 30.6 µM (active)	inactive	inactive	inactive	–	–	–
